From PubChem BioAssay (EPA / NIEHS) come the findings set out here.

Test [1] is described as follows: BSK_3C_VCAM1: BioMAP Diversity Plus: 3C Assay for Vascular cell adhesion molecule 1 (VCAM1) Biomarker Activity (AID 2282999; active = hit-call score of the fitted dose curve at least 0.9, where 1 is the maximum; inactive = score below 0.9). To be noted: BioMAP 3C HUVEC, VCAM1 ELISA, cytokine-stimulated; actives raise or lower the signal. The method in brief:
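Human umbilical vein endothelial cells (3C system), biomarker read by ELISA 24 h after dosing; bidirectional fit against DMSO baseline. Cytotoxicity tracked by SRB total-protein staining in parallel cultures at biomarker time.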

A short description of test [2]: BSK_4H_Eotaxin3: BioMAP Diversity Plus: 4H Assay for Eotaxin 3 Biomarker Activity (AID 2283000; active = hit-call score of the fitted dose curve at least 0.9, where 1 is the maximum; inactive = score below 0.9;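 as to outcome: CCL26 protein level quantified by ELISA in parallel with SRB cytotoxicity check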). To be noted: primary human endothelial cells (HUVEC); actives raise or lower the signal. The method in brief:
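ELISA quantitation of CCL26 (Eotaxin-3) protein from chemically dosed human vascular endothelial cells at 24 h; increases and decreases both scored relative to DMSO-treated baseline.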

Test [3] addresses human Peroxisome Proliferator-activated Receptor delta (PPARd), PPARD (gene 5467) (UniProt Q03181). Briefly: ATG_PPARd_TRANS: Attagene TRANS-FACTORIAL HepG2 Assay for human Peroxisome Proliferator-activated Receptor delta (PPARd) (AID 2283002). The method in brief:
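Fluorescence from capillary electrophoresis of labelled RT-PCR reporter fragments gives the signal; DMSO sets baseline. Cells: HepG2 transiently carrying GAL4-UAS reporter units plus chimeric nuclear receptor-Gal4 proteins, exposed to chemicals for 24 h.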

Read-out in test [4]: Intercellular Adhesion Molecule 1 (ICAM1), ICAM1 (gene 3383)
Put plainly: BSK_3C_ICAM1: BioMAP Diversity Plus: 3C Assay for Intercellular Adhesion Molecule 1 (ICAM1) Biomarker Activity (AID 2283003; active = hit-call score of the fitted dose curve at least 0.9, where 1 is the maximum; inactive = score below 0.9). To be noted: primary human endothelial cells (HUVEC); actives raise or lower the signal. The procedure, abridged:
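ICAM-1 levels measured by ELISA after HUVEC cultures in the 3C system had been dosed for 24 h. Gain or loss of signal relative to DMSO was fitted in both directions.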

The target in test [5] is human Retinoic Acid Receptor beta (RARb), RARB (gene 5915) (UniProt P10826). Briefly: ATG_RARb_TRANS: Attagene TRANS-FACTORIAL HepG2 Assay for human Retinoic Acid Receptor beta (AID 2283004). The method in brief:
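Fluorescent capillary-electrophoresis detection of GAL4-UAS reporter mRNA defines the endpoint, with induction over DMSO-treated wells scored as activity. Transiently transfected human hepatoma HepG2 cells expressing exogenous NR–Gal4 proteins are exposed to test chemicals for 24 h.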

Test [6] deals with Retinoic acid receptor alpha (Homo sapiens) (UniProt P10276). Briefly: ATG_RARa_TRANS: Attagene TRANS-FACTORIAL HepG2 Assay for human Retinoic Acid Receptor alpha (RARa) (AID 2283005). The procedure, abridged:
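HepG2 transiently transfected with multiplex GAL4-UAS reporter units including a human RARa–GAL4 chimera; 24 h compound exposure. Reporter mRNA quantified by RT-PCR, 6-FAM labeling and capillary electrophoresis; gain of signal versus DMSO.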

Test [7] can be described thus: BSK_3C_Proliferation: Cell Proliferation Assessment in the BioMAP Diversity Plus: 3C Assay (AID 2283006; active = hit-call score of the fitted dose curve at least 0.9, where 1 is the maximum; inactive = score below 0.9;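 as to AC50: potency may reflect either rise or fall in cell number versus DMSO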). To be noted: primary human endothelial cells (HUVEC). The method in brief: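 Read-out is total protein by SRB absorbance at 560 nm, taken as a proxy for relative cell number. Primary human umbilical vein endothelium cultured below confluence was dosed for 48 h, TCA-fixed and SRB-stained; curves were fitted bidirectionally versus DMSO.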

Test [8] has as its target Peroxisome proliferator-activated receptor gamma (Homo sapiens) (UniProt P37231). Briefly: ATG_PPARg_TRANS: Attagene TRANS-FACTORIAL HepG2 Assay for human Peroxisome Proliferator-activated Receptor-gamma (PPARg) (AID 2283007). The method in brief: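 Liver-derived HepG2 cells expressing an exogenous NR-Gal4 chimera alongside GAL4-UAS reporter genes; 24 h exposure. Fluorescence of reporter RT-PCR products, separated by capillary electrophoresis, gives mRNA induction relative to DMSO.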

The target of test [9] is Nuclear receptor subfamily 1 group I member 2 (Homo sapiens) (UniProt O75469). Put plainly: ATG_PXR_TRANS: Attagene TRANS-FACTORIAL HepG2 Assay for human Pregnane X Receptor (PXR) (AID 2283008). The method in brief: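 Read-out is fluorescence of labelled reporter cDNA fragments separated by capillary electrophoresis after RT-PCR and HpaI digestion. Source: HepG2 cells carrying PXR-GAL4/UAS reporter constructs, treated 24 h; activity fitted upward relative to DMSO.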
Chain of Nuclear receptor subfamily 1 group I member 2 (Homo sapiens) (O75469 whole entry, looked up, the tested form may be a part): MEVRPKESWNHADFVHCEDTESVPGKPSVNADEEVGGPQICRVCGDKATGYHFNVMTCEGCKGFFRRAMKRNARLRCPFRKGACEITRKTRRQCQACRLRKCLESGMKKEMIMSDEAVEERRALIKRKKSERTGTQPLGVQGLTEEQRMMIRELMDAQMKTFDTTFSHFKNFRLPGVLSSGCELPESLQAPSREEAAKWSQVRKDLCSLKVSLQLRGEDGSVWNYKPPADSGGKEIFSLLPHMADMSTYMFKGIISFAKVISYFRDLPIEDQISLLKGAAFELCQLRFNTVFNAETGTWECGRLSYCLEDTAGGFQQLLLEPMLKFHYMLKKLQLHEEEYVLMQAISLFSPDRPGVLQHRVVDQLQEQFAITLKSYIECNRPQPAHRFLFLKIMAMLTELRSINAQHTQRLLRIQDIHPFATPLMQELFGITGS

Test [10] has as its target human Retinoic Acid Receptor gamma (RARg), RARG (gene 5916) (UniProt P13631). Put plainly: ATG_RARg_TRANS: Attagene TRANS-FACTORIAL HepG2 Assay for human Retinoic Acid Receptor gamma (RARg) (AID 2283009). The procedure, abridged: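 Transient transfection of HepG2 with multi-reporter constructs, then 24 h chemical treatment. Total RNA isolated, reverse-transcribed, PCR-amplified, fluorescently labelled and resolved by capillary electrophoresis; activity scored as mRNA induction versus DMSO.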

Test [11] deals with human RAR-related Orphan Receptor beta (RORb), RORB (gene 6096) (UniProt Q92753). Put plainly: ATG_RORb_TRANS: Attagene TRANS-FACTORIAL HepG2 Assay for human RAR-related Orphan Receptor beta (RORb) (AID 2283010). The method in brief: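 Readout is reporter-gene mRNA induction, detected as fluorescence after RT-PCR and capillary electrophoresis, fitted for gain of signal against DMSO controls. Transiently transfected HepG2 liver cells carrying GAL4-UAS reporter constructs were treated for 24 hours.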

Test [12] deals with human RAR-related Orphan Receptor gamma (RORg), RORC (gene 6097) (UniProt P51449). Put plainly: ATG_RORg_TRANS: Attagene TRANS-FACTORIAL HepG2 Assay for human RAR-related Orphan Receptor gamma (RORg) (AID 2283011). The method in brief:
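Chimeric RORg-Gal4 transactivation in transfected HepG2; 24 h exposure; RT-PCR/capillary electrophoresis readout of reporter mRNA, DMSO baseline.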

Test [13] concerns the target Retinoic acid receptor RXR-alpha (Homo sapiens) (UniProt P19793). Briefly: ATG_RXRa_TRANS: Attagene TRANS-FACTORIAL HepG2 Assay for human Retinoid X Receptor alpha (RXRa) (AID 2283012). The method in brief:
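Transient transfection of human HepG2 with multiple GAL4-UAS reporter constructs; 24 h compound exposure; total RNA isolated, reverse-transcribed, PCR-amplified, 6-FAM labelled, HpaI-cut, resolved by capillary electrophoresis. Positive-direction fit versus DMSO.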

Test [14] concerns the target human Retinoid X Receptor beta (RXRb), RXRB (gene 6257) (UniProt P28702). Briefly: ATG_RXRb_TRANS: Attagene TRANS-FACTORIAL HepG2 Assay for human Retinoid X Receptor beta (RXRb) (AID 2283013). The procedure, abridged: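 Transfect HepG2 with GAL4-UAS multi-reporter constructs (chimeric NR-Gal4, TRANS format); dose compound 24 h; isolate RNA, RT-PCR, FAM primer extension, HpaI digest; quantify by capillary electrophoresis; positive direction vs DMSO.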

Read-out in test [15]: E-selectin (Homo sapiens) (UniProt P16581)
Briefly: BSK_3C_Eselectin: BioMAP Diversity Plus: 3C Assay for Eselectin Biomarker Activity (AID 2283015; active = hit-call score of the fitted dose curve at least 0.9, where 1 is the maximum; inactive = score below 0.9;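 also: cell surface E-selectin protein quantified by ELISA 24 h after dosing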). To be noted: primary human endothelial cells (HUVEC); actives raise or lower the signal. The procedure, abridged: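 Endpoint derived by bidirectional fitting against DMSO vehicle; signal is ELISA-detected E-selectin from primary HUVEC at 24 h post-dosing, with parallel SRB staining (0.1% SRB, 560 nm) flagging cytotoxicity.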

Read-out in test [16]: Interleukin-1 alpha (IL1a), IL1A (gene 3552)
Put plainly: BSK_BE3C_IL1a: BioMAP Diversity Plus: BE3C Assay for Interleukin-1 alpha (IL1a) Biomarker Activity (AID 2283016; active = hit-call score of the fitted dose curve at least 0.9, where 1 is the maximum; inactive = score below 0.9). To be noted: primary human bronchial epithelial cells; actives raise or lower the signal. The procedure, abridged: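 BE3C primary human bronchial epithelium; cpd 24 h; IL-1a by ELISA; bidirectional fit vs DMSO; parallel SRB (0.1% SRB, 10% TCA fix, 560 nm) for cytotoxicity.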

Read-out in test [17]: Monocyte Chemoattractant Protein-1 (MCP1), CCL2 (gene 6347)
Briefly: BSK_3C_MCP1: BioMAP Diversity Plus: 3C Assay for Monocyte Chemoattractant Protein-1 (MCP1) Biomarker Activity (AID 2283017; active = hit-call score of the fitted dose curve at least 0.9, where 1 is the maximum; inactive = score below 0.9). To be noted: primary human endothelial cells (HUVEC); actives raise or lower the signal. The procedure, abridged:
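Using human vascular primary endothelium, researchers measured MCP-1 by ELISA 24 h after treatment, with DMSO serving as negative control for bidirectional fitting.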

Read-out in test [18]: Monocyte Chemoattractant Protein-1 (MCP1), CCL2 (gene 6347)
Put plainly: BSK_4H_MCP1: BioMAP Diversity Plus: 4H Assay for Monocyte Chemoattractant Protein-1 (MCP1) Biomarker Activity (AID 2283018; active = hit-call score of the fitted dose curve at least 0.9, where 1 is the maximum; inactive = score below 0.9). To be noted: primary human endothelial cells (HUVEC); actives raise or lower the signal. The procedure, abridged: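 ELISA read-out of MCP-1 from human vascular endothelial primary cells taken at 24 hours after compound exposure. Activity was fitted in both directions relative to DMSO, which served as negative control.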

Test [19] deals with human Thyroid Receptor alpha (THRa1), THRA (gene 7067) (UniProt P10827). Put plainly: ATG_THRa1_TRANS: Attagene TRANS-FACTORIAL HepG2 Assay for human Thyroid Receptor alpha (THRa1) (AID 2283014). The method in brief: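 Measured here is mRNA from a GAL4-UAS reporter in transfected HepG2 cells carrying a Gal4-fused receptor, 24 h post-dose. DMSO served as negative control and baseline.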
Chain of human Thyroid Receptor alpha (THRa1), THRA (gene 7067) (P10827 whole entry, looked up, the tested form may be a part): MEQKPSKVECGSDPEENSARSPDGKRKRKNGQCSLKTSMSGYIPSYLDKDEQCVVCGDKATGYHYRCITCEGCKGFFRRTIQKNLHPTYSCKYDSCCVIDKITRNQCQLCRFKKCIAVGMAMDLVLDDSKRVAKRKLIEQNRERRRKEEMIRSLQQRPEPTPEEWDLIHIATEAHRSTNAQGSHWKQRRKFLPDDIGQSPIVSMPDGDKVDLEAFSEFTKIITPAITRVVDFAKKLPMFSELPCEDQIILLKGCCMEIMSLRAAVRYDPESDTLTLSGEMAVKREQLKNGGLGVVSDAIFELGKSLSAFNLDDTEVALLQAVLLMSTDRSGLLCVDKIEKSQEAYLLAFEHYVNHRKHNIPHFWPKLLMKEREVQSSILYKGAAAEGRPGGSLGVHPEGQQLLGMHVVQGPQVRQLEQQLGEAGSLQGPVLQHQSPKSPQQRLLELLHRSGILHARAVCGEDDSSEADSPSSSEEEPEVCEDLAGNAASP

For test [20], the target named is human Peroxisome Proliferator-activated Receptor alpha (PPARa), PPARA (gene 5465) (UniProt Q07869). Briefly: ATG_PPARa_TRANS: Attagene TRANS-FACTORIAL HepG2 Assay for human Peroxisome Proliferator-activated Receptor alpha (PPARa) (AID 2283001). The procedure, abridged: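 HepG2 cells transiently transfected with multiplexed GAL4-UAS reporters driven by exogenous chimeric NR-Gal4 proteins; reporter mRNA measured after 24 h dosing. Read-out by RT-PCR, 6-FAM labelling, HpaI digestion and capillary electrophoresis; gain of signal versus DMSO.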

The term AC50 denotes the midpoint of the concentration-response curve, whichever way the signal moves.

Records with an inconclusive call do not appear. Calls of active or inactive are those of the source. The calls were made as follows, unless noted: active = hit-call score of the fitted dose curve at least 0.9, where 1 is the maximum; inconclusive = response in the unintended direction; inactive = score below 0.9.

Chain of human Retinoic Acid Receptor gamma (RARg), RARG (gene 5916) (P13631 whole entry, looked up): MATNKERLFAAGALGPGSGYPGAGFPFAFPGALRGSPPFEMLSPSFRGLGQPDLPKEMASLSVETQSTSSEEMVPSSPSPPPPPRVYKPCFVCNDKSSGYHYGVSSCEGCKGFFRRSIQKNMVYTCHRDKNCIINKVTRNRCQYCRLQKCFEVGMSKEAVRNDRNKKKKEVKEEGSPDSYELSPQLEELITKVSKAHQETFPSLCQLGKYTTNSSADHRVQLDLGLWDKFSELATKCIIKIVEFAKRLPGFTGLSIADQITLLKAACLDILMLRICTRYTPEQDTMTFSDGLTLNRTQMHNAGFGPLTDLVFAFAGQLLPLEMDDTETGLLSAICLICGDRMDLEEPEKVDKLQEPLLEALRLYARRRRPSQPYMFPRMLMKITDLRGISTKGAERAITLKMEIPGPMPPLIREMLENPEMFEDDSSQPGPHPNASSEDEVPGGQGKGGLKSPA
Chain of Peroxisome proliferator-activated receptor gamma (Homo sapiens) (P37231 whole entry, looked up, the tested form may be a part): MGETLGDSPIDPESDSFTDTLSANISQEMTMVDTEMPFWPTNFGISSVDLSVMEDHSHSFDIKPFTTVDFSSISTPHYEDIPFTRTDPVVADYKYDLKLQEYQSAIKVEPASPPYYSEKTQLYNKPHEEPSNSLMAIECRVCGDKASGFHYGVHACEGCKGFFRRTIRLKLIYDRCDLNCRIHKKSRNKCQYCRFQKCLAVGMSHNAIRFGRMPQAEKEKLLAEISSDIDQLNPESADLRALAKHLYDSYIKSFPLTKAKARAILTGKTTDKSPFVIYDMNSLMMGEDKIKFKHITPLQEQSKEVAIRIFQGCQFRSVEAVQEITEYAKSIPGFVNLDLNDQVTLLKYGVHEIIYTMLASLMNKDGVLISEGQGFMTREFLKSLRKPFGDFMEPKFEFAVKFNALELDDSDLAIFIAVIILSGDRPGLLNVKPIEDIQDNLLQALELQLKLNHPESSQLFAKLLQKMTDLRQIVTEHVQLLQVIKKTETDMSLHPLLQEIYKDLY
Chain of Retinoic acid receptor RXR-alpha (Homo sapiens) (P19793 whole entry, looked up, the tested form may be a part): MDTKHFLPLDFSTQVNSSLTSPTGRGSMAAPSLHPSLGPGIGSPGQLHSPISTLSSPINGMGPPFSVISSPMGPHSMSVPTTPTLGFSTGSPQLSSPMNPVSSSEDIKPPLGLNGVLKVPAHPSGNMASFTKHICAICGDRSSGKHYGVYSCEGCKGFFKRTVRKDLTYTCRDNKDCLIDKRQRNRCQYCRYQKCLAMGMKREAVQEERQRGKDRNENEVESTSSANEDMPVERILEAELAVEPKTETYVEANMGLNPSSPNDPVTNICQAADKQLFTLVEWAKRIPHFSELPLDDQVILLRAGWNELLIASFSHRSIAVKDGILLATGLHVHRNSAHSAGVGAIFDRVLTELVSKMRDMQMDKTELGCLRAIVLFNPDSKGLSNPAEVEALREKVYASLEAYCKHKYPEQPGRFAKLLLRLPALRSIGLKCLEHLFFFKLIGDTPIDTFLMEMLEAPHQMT
Chain of human RAR-related Orphan Receptor gamma (RORg), RORC (gene 6097) (P51449 whole entry, looked up, the tested form may be a part): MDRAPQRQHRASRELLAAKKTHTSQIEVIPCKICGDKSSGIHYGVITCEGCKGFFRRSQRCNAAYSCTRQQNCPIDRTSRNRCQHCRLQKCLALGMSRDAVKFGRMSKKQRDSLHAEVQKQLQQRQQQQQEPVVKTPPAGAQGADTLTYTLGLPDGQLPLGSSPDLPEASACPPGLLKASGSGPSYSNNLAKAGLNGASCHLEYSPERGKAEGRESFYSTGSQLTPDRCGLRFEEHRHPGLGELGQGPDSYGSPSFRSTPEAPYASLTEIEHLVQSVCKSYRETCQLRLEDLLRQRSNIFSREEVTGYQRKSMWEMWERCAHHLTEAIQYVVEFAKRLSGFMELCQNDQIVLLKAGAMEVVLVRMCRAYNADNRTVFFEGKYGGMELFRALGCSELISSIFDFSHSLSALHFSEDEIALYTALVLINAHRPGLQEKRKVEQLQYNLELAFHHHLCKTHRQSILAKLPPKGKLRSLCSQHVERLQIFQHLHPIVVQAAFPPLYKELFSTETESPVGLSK
Chain of human Peroxisome Proliferator-activated Receptor delta (PPARd), PPARD (gene 5467) (Q03181 whole entry, looked up, the tested form may be a part): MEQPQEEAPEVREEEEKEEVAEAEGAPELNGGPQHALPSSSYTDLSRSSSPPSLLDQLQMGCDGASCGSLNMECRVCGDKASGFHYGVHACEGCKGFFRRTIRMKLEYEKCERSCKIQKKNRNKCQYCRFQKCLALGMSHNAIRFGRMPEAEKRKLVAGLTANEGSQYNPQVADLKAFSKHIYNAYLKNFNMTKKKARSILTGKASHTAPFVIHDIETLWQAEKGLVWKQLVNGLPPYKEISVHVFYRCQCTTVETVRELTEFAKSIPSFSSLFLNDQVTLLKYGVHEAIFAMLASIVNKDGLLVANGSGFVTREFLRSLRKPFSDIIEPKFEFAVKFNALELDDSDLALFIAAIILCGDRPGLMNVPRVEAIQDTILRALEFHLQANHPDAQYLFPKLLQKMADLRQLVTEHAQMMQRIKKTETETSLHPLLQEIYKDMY
Chain of human Retinoid X Receptor beta (RXRb), RXRB (gene 6257) (P28702 whole entry, looked up, the tested form may be a part): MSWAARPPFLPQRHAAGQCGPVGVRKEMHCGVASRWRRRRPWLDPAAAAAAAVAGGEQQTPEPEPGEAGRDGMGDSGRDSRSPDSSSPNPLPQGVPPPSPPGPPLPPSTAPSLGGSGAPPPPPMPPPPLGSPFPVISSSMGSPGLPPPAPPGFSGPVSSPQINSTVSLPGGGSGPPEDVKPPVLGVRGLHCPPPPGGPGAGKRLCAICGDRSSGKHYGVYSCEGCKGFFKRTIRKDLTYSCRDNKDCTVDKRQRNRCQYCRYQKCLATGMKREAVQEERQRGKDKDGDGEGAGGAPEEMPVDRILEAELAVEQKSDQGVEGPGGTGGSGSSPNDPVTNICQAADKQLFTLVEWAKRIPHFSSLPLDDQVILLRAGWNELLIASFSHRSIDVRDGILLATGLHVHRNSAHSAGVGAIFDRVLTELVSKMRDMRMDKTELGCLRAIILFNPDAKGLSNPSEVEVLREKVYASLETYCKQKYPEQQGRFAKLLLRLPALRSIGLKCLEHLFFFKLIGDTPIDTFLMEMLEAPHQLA
Chain of human Retinoic Acid Receptor beta (RARb), RARB (gene 5915) (P10826 whole entry, looked up, the tested form may be a part): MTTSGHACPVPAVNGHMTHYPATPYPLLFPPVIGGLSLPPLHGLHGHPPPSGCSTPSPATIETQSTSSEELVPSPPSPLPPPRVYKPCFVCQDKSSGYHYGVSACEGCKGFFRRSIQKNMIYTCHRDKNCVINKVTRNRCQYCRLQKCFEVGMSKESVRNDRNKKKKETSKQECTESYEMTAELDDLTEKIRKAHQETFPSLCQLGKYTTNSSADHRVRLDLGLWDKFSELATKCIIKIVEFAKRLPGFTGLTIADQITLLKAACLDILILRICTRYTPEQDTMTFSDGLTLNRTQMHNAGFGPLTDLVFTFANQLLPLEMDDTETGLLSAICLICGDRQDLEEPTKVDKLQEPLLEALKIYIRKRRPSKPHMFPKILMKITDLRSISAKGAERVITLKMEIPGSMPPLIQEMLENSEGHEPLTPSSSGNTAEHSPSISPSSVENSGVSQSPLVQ
Chain of E-selectin (Homo sapiens) (P16581 whole entry, looked up): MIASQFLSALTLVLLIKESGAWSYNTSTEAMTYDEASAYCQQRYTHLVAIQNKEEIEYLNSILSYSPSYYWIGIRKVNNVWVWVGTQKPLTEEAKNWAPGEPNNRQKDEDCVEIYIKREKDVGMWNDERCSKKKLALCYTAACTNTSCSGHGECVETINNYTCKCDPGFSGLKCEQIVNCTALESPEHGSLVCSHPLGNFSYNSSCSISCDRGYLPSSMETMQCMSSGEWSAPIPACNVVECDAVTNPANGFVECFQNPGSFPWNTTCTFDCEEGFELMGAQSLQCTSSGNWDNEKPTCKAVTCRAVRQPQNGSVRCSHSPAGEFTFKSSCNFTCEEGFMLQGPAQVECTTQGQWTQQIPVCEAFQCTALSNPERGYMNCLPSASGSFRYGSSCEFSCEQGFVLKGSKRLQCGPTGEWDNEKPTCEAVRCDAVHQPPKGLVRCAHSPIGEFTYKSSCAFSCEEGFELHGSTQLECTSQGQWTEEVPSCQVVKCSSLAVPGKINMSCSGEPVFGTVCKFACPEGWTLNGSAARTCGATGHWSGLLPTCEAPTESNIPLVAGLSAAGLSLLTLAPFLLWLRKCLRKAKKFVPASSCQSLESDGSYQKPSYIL

Regarding `CCSC(=O)N1CCCCCC1`, the outcome in test [1], in test [2], in test [3], in [4], in [5] and in test [6] was inactive. Further, the outcome in test [7], in [8], in [10], in test [11], in [12] and in test [13] was inactive. The call in [14], in [15], in test [16], in test [17] and in test [18] was inactive. Besides, the AC50 in test [9] is 84.4 µM (active).

In the case of `CCNC(=O)NC(=O)C(C#N)=NOC`, the outcome in [1], in [2], in test [3], in test [4], in [6] and in test [7] was inactive. Further, the compound was classed as inactive in test [8], in test [11], in test [12], in test [13], in test [19] and in test [15]. Moreover, the outcome in test [16], in test [17] and in [18] was inactive.

With `Nc1c(Cl)c(F)nc(OCC(=O)O)c1Cl`, the outcome in [1], in [2], in test [4], in [5], in test [6] and in test [7] was inactive. For the same compound, the call in [8], in test [9], in test [10], in test [11], in test [13] and in test [14] was inactive. For the same compound, the outcome in test [15], in test [16], in test [17] and in test [18] was inactive.

`CNC(=O)Oc1cccc2ccccc12`: the outcome in [1], in test [4], in test [5], in test [6], in test [9] and in [10] was inactive. In addition, the result in test [11], in [12], in test [13], in [14], in test [19] and in test [15] was inactive. In addition, the outcome in test [17] and in test [18] was inactive. Also, the AC50 was 20 µM (active) in test [2] and 22.9 µM (active) in [7].

As for `CSC(=O)c1c(C(F)F)nc(C(F)(F)F)c(C(=O)SC)c1CC(C)C`, the result in [1], in test [2], in test [3], in test [4], in [5] and in test [10] was inactive. Moreover, the outcome in [11], in [12], in test [13], in test [15] and in [16] was inactive. Also, the AC50 in test [7] is 15.7 µM (active); in test [8], 10.9 µM (active); in [9], 1.66 µM (active); in test [14], 15.1 µM (active); in test [17], 31.2 µM (active); in [18] it was 20 µM (active).

For `CCC(C)n1c(=O)[nH]c(C)c(Br)c1=O` (centres undefined), the result in test [1], in test [2], in [20], in test [4], in test [7] and in [9] was inactive. For the same compound, the call in test [11], in test [12], in [13], in test [14], in [19] and in test [15] was inactive. For the same compound, the outcome in test [17] and in [18] was inactive.

For `CC1(C)CCC(=Cc2ccc(Cl)cc2)C1(O)Cn1cncn1` (centres undefined), the result in test [1], in test [2], in test [4], in test [5], in test [6] and in test [7] was inactive. Besides, the outcome in test [8], in [10], in test [13], in test [14], in test [15] and in test [17] was inactive. Also, the result in test [18] was inactive. Further, in test [9], the AC50 is 9.33 µM (active).

In the case of `Clc1cccc(C(Cl)(Cl)Cl)n1`, the result in [1], in [2], in test [20], in [4], in test [7] and in [8] was inactive. Moreover, the outcome in test [9], in test [12], in test [13], in test [14], in test [19] and in [15] was inactive. Further, the result in test [17] and in test [18] was inactive.
